# The supplement of paper PMC8975748
# Counter-ions that a name gives are not always drawn. ± gives the standard deviation of the averaged measurements.
# Assays:
# [1] = test system: Saccharomyces cerevisiae BY4741 SeMeCo community; test: mean cell size (pixel area) (pixels); higher = larger cells; conditions: 10 µM; 24 h; SM minimal medium
# Outline: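 Plates of 384 wells were acoustically predosed with drug at a final 10 µM in SM medium, and 70 µl of a Saccharomyces cerevisiae BY4741 preculture diluted from OD600 = 1.0 to OD600 = 0.3 was added for 24 h. The yeast formed a four-plasmid fluorescent community in which each plasmid complements one auxotrophy and carries a fluorescent marker. Fixed cells were imaged by automated confocal microscopy and analysed in Harmony for mean cell pixel area per well. Values are means of 3 replicates. Same SeMeCo high-content imaging drug screen: Selleck FDA-approved drugs at 10 µM, 24 h in SM medium, 384-well plates, 3 replicates.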
# [2] = test system: Saccharomyces cerevisiae BY4741 SeMeCo community; test: z-score of subpopulation abundance vs DMSO median, subpopulation auxotrophic for M; higher = larger share of this subpopulation than in DMSO controls; conditions: 10 µM; 24 h; SM minimal medium; subpopulation (auxotrophy): M
# Outline: (§1)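 A Saccharomyces cerevisiae BY4741 community carried four plasmids, each restoring one auxotrophy and encoding a distinct fluorescent protein. It was pre-grown overnight to OD600 1.0, diluted to 0.3, and 70 µl was added to 384-well plates acoustically predosed with library drugs (10 µM final), then grown 24 h in minimal SM medium. Cells were paraformaldehyde-fixed and imaged by automated confocal microscopy, with single-auxotroph fluorescent strains setting thresholds and autofluorescence correction. Each subpopulation's abundance was scored as a z-score against the vehicle-well median.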
# [3] = test system: Saccharomyces cerevisiae BY4741 SeMeCo community; test: z-score of subpopulation abundance vs DMSO median, subpopulation auxotrophic for L; higher = larger share of this subpopulation than in DMSO controls; conditions: 10 µM; 24 h; SM minimal medium; subpopulation (auxotrophy): L
# Outline: as §1
# [4] = test system: Saccharomyces cerevisiae BY4741 SeMeCo community; test: z-score of subpopulation abundance vs DMSO median, subpopulation auxotrophic for U; higher = larger share of this subpopulation than in DMSO controls; conditions: 10 µM; 24 h; SM minimal medium; subpopulation (auxotrophy): U
# Outline: as §1
# [5] = test system: Saccharomyces cerevisiae BY4741 SeMeCo community; test: z-score of subpopulation abundance vs DMSO median, subpopulation auxotrophic for H; higher = larger share of this subpopulation than in DMSO controls; conditions: 10 µM; 24 h; SM minimal medium; subpopulation (auxotrophy): H
# Outline: as §1
# [6] = test system: Saccharomyces cerevisiae BY4741 SeMeCo community; test: z-score of subpopulation abundance vs DMSO median, subpopulation auxotrophic for LU; higher = larger share of this subpopulation than in DMSO controls; conditions: 10 µM; 24 h; SM minimal medium; subpopulation (auxotrophy): LU
# Outline: as §1
# [7] = test system: Saccharomyces cerevisiae BY4741 SeMeCo community; test: z-score of subpopulation abundance vs DMSO median, subpopulation auxotrophic for LM; higher = larger share of this subpopulation than in DMSO controls; conditions: 10 µM; 24 h; SM minimal medium; subpopulation (auxotrophy): LM
# Outline: as §1
# [8] = test system: Saccharomyces cerevisiae BY4741 SeMeCo community; test: z-score of subpopulation abundance vs DMSO median, subpopulation auxotrophic for HM; higher = larger share of this subpopulation than in DMSO controls; conditions: 10 µM; 24 h; SM minimal medium; subpopulation (auxotrophy): HM
# Outline: as §1
# [9] = test system: Saccharomyces cerevisiae BY4741 SeMeCo community; test: z-score of subpopulation abundance vs DMSO median, subpopulation auxotrophic for UM; higher = larger share of this subpopulation than in DMSO controls; conditions: 10 µM; 24 h; SM minimal medium; subpopulation (auxotrophy): UM
# Outline: as §1
# [10] = test system: Saccharomyces cerevisiae BY4741 SeMeCo community; test: z-score of subpopulation abundance vs DMSO median, subpopulation auxotrophic for HL; higher = larger share of this subpopulation than in DMSO controls; conditions: 10 µM; 24 h; SM minimal medium; subpopulation (auxotrophy): HL
# Outline: as §1
# [11] = test system: Saccharomyces cerevisiae BY4741 SeMeCo community; test: z-score of subpopulation abundance vs DMSO median, subpopulation auxotrophic for HLU; higher = larger share of this subpopulation than in DMSO controls; conditions: 10 µM; 24 h; SM minimal medium; subpopulation (auxotrophy): HLU
# Outline: as §1
# [12] = test system: Saccharomyces cerevisiae BY4741 SeMeCo community; test: z-score of subpopulation abundance vs DMSO median, subpopulation auxotrophic for HLM; higher = larger share of this subpopulation than in DMSO controls; conditions: 10 µM; 24 h; SM minimal medium; subpopulation (auxotrophy): HLM
# Outline: as §1
# [13] = test system: Saccharomyces cerevisiae BY4741 SeMeCo community; test: z-score of subpopulation abundance vs DMSO median, subpopulation auxotrophic for HUM; higher = larger share of this subpopulation than in DMSO controls; conditions: 10 µM; 24 h; SM minimal medium; subpopulation (auxotrophy): HUM
# Outline: as §1
# [14] = test system: Saccharomyces cerevisiae BY4741 SeMeCo community; test: z-score of subpopulation abundance vs DMSO median, subpopulation auxotrophic for LUM; higher = larger share of this subpopulation than in DMSO controls; conditions: 10 µM; 24 h; SM minimal medium; subpopulation (auxotrophy): LUM
# Outline: as §1
# [15] = test system: Saccharomyces cerevisiae BY4741 SeMeCo community; test: z-score of prototroph abundance vs DMSO median; higher = larger share of this subpopulation than in DMSO controls; conditions: 10 µM; 24 h; SM minimal medium; subpopulation (auxotrophy): Prototroph
# Outline: as §1
# [16] = test system: Saccharomyces cerevisiae BY4741 SeMeCo community; test: z-score of subpopulation abundance vs DMSO median, subpopulation auxotrophic for HU; higher = larger share of this subpopulation than in DMSO controls; conditions: 10 µM; 24 h; SM minimal medium; subpopulation (auxotrophy): HU
# Outline: as §1
# [17] = test system: Saccharomyces cerevisiae BY4741 SeMeCo community; test: z-score of subpopulation abundance vs DMSO median, subpopulation auxotrophic for HLUM; higher = larger share of this subpopulation than in DMSO controls; conditions: 10 µM; 24 h; SM minimal medium; subpopulation (auxotrophy): HLUM
# Outline: as §1
SMILES,mean cell size [1],z-score of subpopulation abundance [2],z-score of subpopulation abundance [3],z-score of subpopulation abundance [4],z-score of subpopulation abundance [5],z-score of subpopulation abundance [6],z-score of subpopulation abundance [7],z-score of subpopulation abundance [8],z-score of subpopulation abundance [9],z-score of subpopulation abundance [10],z-score of subpopulation abundance [11],z-score of subpopulation abundance [12],z-score of subpopulation abundance [13],z-score of subpopulation abundance [14],z-score of prototroph abundance [15],z-score of subpopulation abundance [16],z-score of subpopulation abundance [17]
CCCSc1ccc2[nH]c(NC(=O)OC)nc2c1 [Albendazole],12.59 ± 0.075,0.54,-0.04,0.62,-0.51,0.31,0.33,0.37,0.26,-0.39,0.38,0.74,-0.14,-0.08,,,
C[N+]1(C)CCC(=C(c2ccccc2)c2ccccc2)CC1 [Diphemanil Methylsulfate],12.6 ± 0.23,1.5,-0.56,0,-0.27,-0.26,0.34,,0.25,,-0.19,-0.02,0.68,0.41,-0.15,-0.13,-0.18
COc1cc2c(cc1OC)[C@@H]1Cc3ccc(OC)c(OC)c3CN1CC2 [Rotundine],12.5 ± 0.15,0.07,-0.28,0.7,0.05,0.16,-0.15,,-0.01,,0.67,-0.41,0.14,-0.04,-0.12,0.17,0.13
CC[C@H]1OC(=O)C[C@@H](O)[C@H](C)[C@@H](O[C@@H]2O[C@H](C)[C@@H](O)[C@H](N(C)C)[C@H]2O)[C@@H](CCN2C[C@H](C)C[C@H](C)C2)C[C@@H](C)C(=O)/C=C/C(C)=C/[C@@H]1CO[C@@H]1O[C@H](C)[C@@H](O)[C@@H](OC)[C@H]1OC [Tilmicosin],12.4 ± 0.17,-0.16,0.75,0.52,0.98,1.26,0.46,,,,0.58,0.13,0.75,1.68,-1.13,1.52,0.67
CCN(CC)CCOc1ccc(C(=C(Cl)c2ccccc2)c2ccccc2)cc1 [Clomifene citrate],12.1 ± 0.14,0.99,0.3,,0.53,1.04,1.33,1.75,,,2.19,1.37,1.42,1.75,,1.86,
C#CCN(C)Cc1ccccc1 [Pargyline hydrochloride],12.7 ± 0.23,-0.55,0.76,0.56,-0.83,1.29,-0.51,-0.95,-0.55,-0.44,0.43,-0.13,0,0.15,0.24,,
NCCNc1ccc(NCCN)c2c1C(=O)c1ccncc1C2=O [Pixantrone Maleate],11.8 ± 0.17,-11.8,1.31,2.84,3.74,2.14,-5.3,,,9.63,7.46,-2.2,-5.6,-4.09,3.16,4.69,-1.46
COc1cc(NS(=O)(=O)c2ccc(N)cc2)nc(OC)n1 [SulfadiMethoxine sodium],12.4 ± 0.15,0.96,-0.99,-0.68,-0.13,-0.82,-0.45,0.06,-0.12,-0.28,-0.72,0,-0.22,,0.53,0.29,
